# DAX1 inh-1 – blocks DAX1 repression of SF-1 activated StAR promoter. HEK293T StAR-luciferase reporter, SF-1/DAX-1 repression relief. inhibition, % at 6.8 µM. 370,000 tested, 1.1% active;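 active = inhibition above the mean over all tested compounds plus 3 SD, cut at about 3.6% in these data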;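 note: 0% = DAX-1 cells with DMSO and 100% = cells lacking DAX-1 with DMSO; higher inhibition means more luminescence from relief of DAX-1 repression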
# hgDAF12 agonist – agonists of H. glycines DAF-12 nuclear receptor. HEK293 GAL4-hgDAF12 UAS-luciferase reporter, agonist luminescence; normalized to butyrate control. AID 687014. activation, % at 6.8 µM. 370,000 tested, 1.8% active;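 active = activation above a cutoff set at the mean of all screened compounds plus 3 SD, cut at about 10% in these data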;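 note: 0% = DMSO wells and 100% = sodium butyrate wells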
# ssDAF-12 act – S. stercoralis DAF-12 activation, primary screen. HEK293 ssDAF-12/GRIP1 lit1-tk-luc reporter, luminescence; % of 3 µM dafachronic acid response. activation, % at 6.8 µM. 370,000 tested, 1% active. AID 652126;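 active = activation above the mean over all tested compounds plus 3 SD, cut at about 0.9% in these data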;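 note: 0% = DMSO-only wells and 100% = 3 µM delta7-dafachronic acid wells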
# hcDAF-12 act – activators of H. contortus DAF-12 nuclear receptor. HEK293 hcDAF-12 lit1-tk-luc reporter, luminescence; 0% DMSO, 100% Δ7-dafachronic acid. AID 652067. 370,000 tested, 1.4% active. activation, % at 6.8 µM;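 active = activation above the mean of all tested compounds plus 3 SD, cut at about 5.5% in these data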;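 note: 100% = response to 3 µM Δ7-dafachronic acid high control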
# DAX1 inh-2 – NR0B1 (DAX1) inhibition | HEK293 Gal4-DAX1 luciferase reporter, luminescence | inhibition, % at 6.75 µM | 340,000 tested, 0.99% active | AID 504766;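 active = inhibition above the mean over all tested compounds plus 3 SD, cut at about 4.2% in these data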;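 note: 0% = DAX1-transfected cells with DMSO and 100% = empty-vector control cells with DMSO; inhibition shows as a rise in luminescence from relieved DAX1 repression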
# Target sequence (P51843 207-470 limits assumed): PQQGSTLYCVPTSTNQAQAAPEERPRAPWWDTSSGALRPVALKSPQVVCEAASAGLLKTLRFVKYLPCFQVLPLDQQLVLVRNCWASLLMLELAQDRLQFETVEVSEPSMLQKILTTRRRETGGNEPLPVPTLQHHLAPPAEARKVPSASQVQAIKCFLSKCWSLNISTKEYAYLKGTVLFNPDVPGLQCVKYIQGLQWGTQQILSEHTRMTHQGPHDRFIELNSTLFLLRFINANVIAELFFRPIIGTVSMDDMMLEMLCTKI
# An asterisk follows results filed as active; . = no result shown. Hits are enriched below; roughly 4.1% of the tested compounds scored in any of these assays.
SMILES,DAX1 inh-1,hgDAF12 agonist,ssDAF-12 act,hcDAF-12 act,DAX1 inh-2
O=C1N=c2ccccc2=C1c1sc(=S)n(NC(=O)c2ccccc2)c1O,0.7,2.1,1.0*,3.3,0.4
Cc1ccccc1-c1nnc(Cc2ccccc2)o1,1.7,11.7*,-0.8,0.7,1.0
Nc1ccc2oc(-c3ccccn3)nc2c1,0.7,4.6,-0.5,1.6,1.8
O=C(CC(=O)c1cc(Cl)ccc1O)c1ccccc1,1.0,11.7*,-0.8,2.2,3.4
Cc1ccccc1CN1[C@@H](C)[C@H](c2ccccc2)Oc2cccc(NCCc3ccccc3)c2S1(=O)=O,-0.6,1.4,-0.5,-0.2,.
Cc1cc2c(c(=O)o1)[C@@]1(C(=O)N(C)c3ccc([N+](=O)[O-])cc31)C1=C(CCCC1=O)O2,1.2,2.0,-0.9,-0.6,.
CC1CCCCC1C(=O)N1CCC(Oc2cccnc2)CC1 (stereo not given),-0.4,-1.1,-1.4,-0.8,.
Clc1nnc(NN=C2CCCC2)c2ccccc12,0.1,3.6,1.3*,4.0,4.0
N#C/C(=C(/O)CCl)c1nc(-c2ccccc2)cs1,1.4,3.1,1.3*,3.7,-0.1
COc1ccc(C(=O)COc2ccc(C)cc2NC(C)=O)cc1,2.3,10.5*,-0.5,2.2,.
COc1ccc(CNC(=O)[C@@H](NC(=O)C2CCN(C(=O)[C@@H](N)CC(C)C)CC2)C(C)C)cc1,1.3,1.6,-0.3,1.6,3.0
O=S(=O)(NNc1ncc(C(F)(F)F)cc1Cl)c1ccc(F)cc1F,2.6,1.5,0.3,3.2,0.7
CCCCCNC(=O)C(c1cc2ccccc2o1)n1c(=O)c(-c2ccccc2)nc2ccccc21 (stereo not given),-0.4,1.0,0.4,2.8,.
O=C(/C=C/Nc1ccccc1)c1ccccc1,3.8*,11.1*,0.7,6.5*,2.5
CCOC(=O)c1c(N)sc(C(=O)Nc2ccc3c(c2)OCO3)c1C,2.7,8.2,0.5,5.8*,-3.0
C#CCN1CC(COc2ccccc2)OCCS1(=O)=O (stereo not given),0.6,-1.1,-0.5,-1.4,.
O=C(NC1CCCCN(Cc2cccc(C(F)(F)F)c2)C1=O)c1c(F)cccc1F (stereo not given),-0.6,-2.8,-2.0,-2.0,.
CCCCN=C(N)NC(=O)c1ccccc1,1.2,3.1,-1.0,-1.2,.
Cn1c(Cn2c(=O)sc3ccccc32)nnc1SCC(=O)NC1CCCCC1,.,.,.,.,2.3
COC(=O)[C@]12C=CCN1[C@H](c1ccc(OC)c(OC)c1)c1c(c3ccccc3n1S(=O)(=O)c1ccc(C)cc1)C2,0.7,2.3,3.8*,1.1,.
COc1ccccc1Cc1c(-c2ccc(C)cc2)nc2ccc(Cl)cn12,3.9*,8.4,-0.5,0.8,.
c1ccc(CSc2nnc(NC3CCCCC3)s2)cc1,3.2,11.9*,-0.4,1.4,3.7
C/C(=N\Nc1ccc(C(=O)O)cc1)c1ccc2c(c1)Nc1ccccc1S2,-0.1,-0.1,-2.0,-0.4,6.1*
O=C(N[C@H](C(=O)N1CCC[C@H]1C(=O)NCCc1ccccc1Cl)C1CCCCC1)c1ccccc1,1.5,-3.4,-0.1,-0.1,.
CC1(C)CC(=O)c2cc(OCC(=O)O)ccc2O1,-0.4,0.3,-2.1,-0.4,-0.1
SMILES,DAX1 inh-1,hgDAF12 agonist,ssDAF-12 act,hcDAF-12 act,DAX1 inh-2
CN(C)S(=O)(=O)c1ccc(S(=O)(=O)N2CCN(CCC#N)CC2)cc1,-0.3,-0.8,-1.3,-0.8,6.2*
CON(C)C(=O)C(C)(C)CC#CCN(CC#Cc1ccccc1)S(=O)(=O)c1ccc(C)cc1,-0.1,-0.4,-1.1,-0.5,.
COC(=O)c1ccccc1NC(=O)c1sc(Cl)nc1C,-1.2,-1.8,-0.9,-0.2,0.5
CCOC(=O)c1cnc(SCC#N)nc1N,0.1,0.1,-0.5,-2.1,6.9*
COc1ccc(C2=NN(C(C#N)c3ccc(OC)cc3)C(c3ccccc3)C2)cc1 (stereo not given),2.7,13.2*,-0.6,6.4*,5.4*
N#C/C(=C/c1ccc(N2CCCCC2)o1)c1cccc(F)c1,4.4*,-4.2,0.0,-0.8,0.7
Cn1c(C2CC(=O)N(Cc3ccccc3)C2)nc2ccccc21 (stereo not given),-0.3,1.4,1.1*,-1.5,2.0
COc1ccc(C2NC(=O)c3ccccc3N2)cc1COc1ccc(NC(C)=O)cc1 (stereo not given),.,0.4,-1.6,-2.7,.
O=C1CCC2(CCC(c3ccccc3)CC2)N1CCCO (stereo not given),-0.5,1.8,-1.3,-2.0,.
CC1CCN(C(=O)CSc2nnc(-c3ccccc3F)o2)CC1,0.0,0.3,-1.2,-0.5,1.4
CCCC(=O)N1CCC[C@]2(CC[C@@H](CCC(=O)OCC)O2)C1,0.4,9.8,-0.5,0.2,.
Cc1ccc(-n2c(SCC(=O)Nc3ccc(Oc4ccccc4)cc3)nnc2-c2ccco2)cc1,-2.7,-1.5,-1.4,-1.8,.
CC(C)(C)c1ccc(NC(=O)C2=CC=CN3CCS(=O)(=O)N=C23)cc1,3.9*,8.6,-0.3,1.4,-0.1
CCn1c(=O)cc(N2CCN(c3cccc(C(F)(F)F)c3)CC2)[nH]c1=O,.,8.5,-0.9,-1.0,.
O=C(N/N=C/c1ccc(F)cc1)c1ccccc1,2.8,12.8*,0.1,2.7,5.2*
Cc1cccc(C(=O)CC(=O)c2cc(Cl)ccc2O)c1,.,.,.,.,0.6
Cc1ccc(C(=O)Nc2cc([N+](=O)[O-])ccc2F)s1,0.1,0.2,-1.1,-1.3,5.8*
Cc1c(C(=O)Nc2nnc(C3CC3)s2)oc2ccccc12,2.3,10.9*,0.6,6.4*,1.2
COc1cccc(N(C)C(=O)[C@@H](C)[C@@H](O)c2ccc(C(C)=O)cc2)c1,-0.8,2.0,-1.4,-1.3,.
O=C(NCc1ccccc1)OC1CC2CC1[C@H]1CCCCN1C2 (stereo not given in full),0.0,2.5,-1.3,-1.8,.
NC(=O)C(CCCCN1CCCCC1)(c1ccccc1)c1ccccc1,4.1*,0.1,-0.5,-1.9,1.6
COC(=O)[C@H](Cc1ccccc1)N(Cc1cn(Cc2ccccc2)nn1)S(=O)(=O)c1ccccc1Br,-1.9,-3.0,-1.3,2.1,.
CCOC(=O)CSC1=C(C#N)C(c2ccccc2OCC)C(C#N)C(=O)N1 (stereo not given),1.0,1.3,-0.7,-1.6,4.2*
Cc1ccc(-c2c(NC(=O)c3ccc(F)cc3)nc3ncccn23)cc1,-0.3,0.7,-1.2,-1.0,.
Cc1cc(NC(=O)c2c(F)cccc2Cl)n(-c2nc3ccccc3[nH]2)n1,-0.6,0.2,-1.4,-1.3,1.3
SMILES,DAX1 inh-1,hgDAF12 agonist,ssDAF-12 act,hcDAF-12 act,DAX1 inh-2
CS(=O)(=O)c1ccc(Cl)c(NC(=O)Cc2ccccc2F)c1,0.3,-1.6,-1.4,0.4,-1.2
CC(/C=N/NC(=O)c1ccccc1C)=C\c1ccccc1,0.5,3.2,-0.5,1.9,.
COC(=O)[C@]12C[C@H](CC(=O)NCc3ccc(C)o3)C(=O)N(CCc3ccc(OC)c(OC)c3)C1=C[C@H](COCc1ccccc1)O[C@@H]2C,-0.6,-1.6,-1.2,-1.1,.
CCc1cc2c(=O)c(-c3nc(C)cs3)coc2cc1O,0.5,4.6,0.5,3.0,2.2
CCc1ccc2oc(-c3ccc(NC(C)=O)cc3)nc2c1,1.8,10.8*,1.1*,5.8*,3.0
C[C@@H]1CCCCO[C@@H](CN(C)Cc2ccc(C(=O)O)cc2)[C@@H](C)CN([C@H](C)CO)C(=O)c2cc(NS(C)(=O)=O)ccc2O1,2.3,0.8,0.1,0.7,.
